Results filed as inconclusive are left out. Activity calls are given as the source filed them. Unless noted, calls follow the shape of the dose curve; as a rule, active = well fitted curve in the direction sought with a large enough effect; inconclusive = small, poorly fitted or top-dose-only effect, or another doubt; inactive = no such curve, though single readings can be large; an effect the other way counts as inactive or inconclusive.
Key:
[1] = molecular target: Lysosomal acid glucosylceramidase (Homo sapiens) (UniProt P04062); test: Glucocerebrosidase-p2 (AID 348; in the data active = potency below about 10 µM; also: potency is read from the fitted curve at half-maximal effect); settings: purified GBA, blue fluorogenic substrate, 40 min
Lysosomal acid glucosylceramidase (Homo sapiens), sequence (P04062 whole entry, looked up): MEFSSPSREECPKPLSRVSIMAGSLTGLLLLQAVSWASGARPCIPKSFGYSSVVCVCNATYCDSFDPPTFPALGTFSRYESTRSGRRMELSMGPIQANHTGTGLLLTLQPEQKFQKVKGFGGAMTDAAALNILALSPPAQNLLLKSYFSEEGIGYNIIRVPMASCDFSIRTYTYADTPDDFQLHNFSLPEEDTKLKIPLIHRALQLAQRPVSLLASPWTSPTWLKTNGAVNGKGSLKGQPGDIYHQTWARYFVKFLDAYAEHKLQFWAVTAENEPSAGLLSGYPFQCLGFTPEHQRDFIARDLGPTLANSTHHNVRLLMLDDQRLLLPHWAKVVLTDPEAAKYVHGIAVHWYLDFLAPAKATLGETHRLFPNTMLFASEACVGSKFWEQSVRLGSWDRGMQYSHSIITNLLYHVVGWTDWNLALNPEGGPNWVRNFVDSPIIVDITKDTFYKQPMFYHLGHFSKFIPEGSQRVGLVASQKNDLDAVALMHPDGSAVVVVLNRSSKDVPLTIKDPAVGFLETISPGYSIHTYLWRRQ
Method in brief: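 Normal human glucocerebrosidase (0.2 nM) with blue fluorogenic substrate (80 uM final) in citrate/phosphate pH 5.9 with 10mM sodium taurocholate, 0.01% tween-20; 40 min RT, NaOH/glycine stop; fluorescence Ex 365/Em 440; AC50 from a titration from 0.6 nM upwards.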

[2] = AP1 Signaling Pathway (AID 357; active = well fitted curve in either direction with a large enough effect, not every such curve was filed as active;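 also: ME-180 reporter cells stimulated with EGF at its EC50 level; % is scaled to controls: 0 for no effect and ±100 for the full control effect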); settings: ME-180 AP-1-bla reporter, EGF-induced, beta-lactamase ratio, 5 h; at 7.69 µM (top of the series) unless noted
Method in brief: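 Read-out was the 460nm/530nm emission ratio (excitation 405nm) after CCF4 loading for 2.5 hours at room temperature. Cells carried an AP-1-driven beta-lactamase reporter, were stimulated with EC50 EGF plus compound for 5 hours, and AC50 values came from titrations.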

[3] = molecular target: Cytochrome P450 1A2 (Homo sapiens) (UniProt P05177); test: p450-cyp1a2 (AID 410; calls by dose curve; also: potency is read from the fitted curve at half-maximal effect); settings: recombinant CYP1A2, luciferin-ME demethylation, luminescence; series mostly up to 57 µM
Cytochrome P450 1A2 (Homo sapiens), sequence (P05177 whole entry, looked up): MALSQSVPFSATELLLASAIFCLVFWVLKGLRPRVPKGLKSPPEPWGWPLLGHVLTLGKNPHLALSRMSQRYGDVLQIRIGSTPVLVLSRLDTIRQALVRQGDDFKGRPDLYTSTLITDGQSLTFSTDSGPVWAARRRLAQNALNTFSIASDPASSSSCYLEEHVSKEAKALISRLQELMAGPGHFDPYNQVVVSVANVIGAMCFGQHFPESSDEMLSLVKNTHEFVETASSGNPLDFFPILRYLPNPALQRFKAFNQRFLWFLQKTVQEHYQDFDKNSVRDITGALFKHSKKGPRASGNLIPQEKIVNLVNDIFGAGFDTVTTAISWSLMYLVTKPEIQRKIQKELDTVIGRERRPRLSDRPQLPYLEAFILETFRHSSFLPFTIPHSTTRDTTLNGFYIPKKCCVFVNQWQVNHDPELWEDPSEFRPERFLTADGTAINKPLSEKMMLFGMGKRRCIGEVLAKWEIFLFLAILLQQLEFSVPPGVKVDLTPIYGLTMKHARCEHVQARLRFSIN
Method in brief: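 Luminescent demethylation readout: Luciferin-ME (100uM, equal to Km) turned over by 20nM CYP1A2 for 60 min at room temperature after NADPH regeneration addition, following 10 min compound preincubation. Normalization used 57 uM furafylline as full inhibition.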

[4] = NFAT Signaling Pathway (AID 444; active = well fitted curve in either direction with a large enough effect, not every such curve was filed as active;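 also: carbachol stimulus at about its EC50 of 1 µM final; % is scaled to controls: 0 for no effect and ±100 for the full control effect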); settings: Jurkat NFAT-bla M1, carbachol, beta-lactamase ratio, 5 h; at 7.69 µM (top of the series) unless noted
Method in brief: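 Jurkat cells with NFAT-driven β-lactamase reporter and co-expressed M1 receptor, stimulated with carbachol (final 1 uM, ~EC50), compound titration, 5 h at 37 °C. CCF4 loaded 1 h at RT; 460/530 nm ratio gave %activity and AC50.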

[5] = Stat Signaling Pathway (AID 446; active = well fitted curve in either direction with a large enough effect, not every such curve was filed as active;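 also: ME-180 cervical cancer cells given 40 pM IL-6 alongside compound; SIE-controlled beta-lactamase reporter measured as 460/530 nm FRET emission ratio; % is scaled to controls: 0 for no effect and ±100 for the full control effect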); settings: ME-180 (cervical carcinoma) SIE beta-lactamase reporter, IL-6 stimulated, 5 h; at 7.69 µM (top of the series) unless noted
Method in brief: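 Compound effects on IL-6-induced STAT reporter activity were measured in ME-180 cells. After overnight culture, cells were co-treated with 40 pM IL-6 for 5 hrs before beta-lactamase substrate loading at room temperature.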

[6] = molecular target: Glucocorticoid receptor (Homo sapiens) (UniProt P04150); test: GR-GFP Redistribution (AID 450;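 active = compounds whose dose series gives a full or clear partial fitted curve of increased nuclear translocation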; also: potency is read from the fitted curve at half-maximal effect); settings: U2OS GR-GFP nuclear translocation, laser cytometry, 2 h
Glucocorticoid receptor (Homo sapiens), sequence (P04150 whole entry, looked up, the tested form may be a part): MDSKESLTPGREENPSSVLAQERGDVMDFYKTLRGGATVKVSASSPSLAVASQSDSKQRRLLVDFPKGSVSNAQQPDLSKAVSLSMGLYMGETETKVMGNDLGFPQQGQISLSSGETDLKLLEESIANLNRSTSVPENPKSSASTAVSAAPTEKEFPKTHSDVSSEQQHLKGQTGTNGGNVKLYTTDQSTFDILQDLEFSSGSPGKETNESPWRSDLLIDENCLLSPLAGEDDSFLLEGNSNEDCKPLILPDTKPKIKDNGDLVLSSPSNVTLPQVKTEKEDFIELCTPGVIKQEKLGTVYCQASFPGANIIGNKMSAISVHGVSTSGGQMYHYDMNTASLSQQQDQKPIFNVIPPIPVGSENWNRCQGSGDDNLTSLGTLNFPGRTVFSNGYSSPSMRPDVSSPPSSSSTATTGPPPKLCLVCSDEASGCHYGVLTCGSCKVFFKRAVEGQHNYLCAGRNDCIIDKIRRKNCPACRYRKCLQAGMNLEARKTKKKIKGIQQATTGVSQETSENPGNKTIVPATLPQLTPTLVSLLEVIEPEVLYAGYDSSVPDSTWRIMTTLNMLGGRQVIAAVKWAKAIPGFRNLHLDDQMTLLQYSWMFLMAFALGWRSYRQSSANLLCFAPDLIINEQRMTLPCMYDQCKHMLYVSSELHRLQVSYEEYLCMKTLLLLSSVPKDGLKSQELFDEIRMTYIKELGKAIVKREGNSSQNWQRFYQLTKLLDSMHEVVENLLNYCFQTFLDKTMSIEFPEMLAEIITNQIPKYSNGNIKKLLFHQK

[7] = molecular target: Glucocorticoid receptor (Homo sapiens) (UniProt P04150); test: GR-EFC Redistribution (AID 451; calls by dose curve; also: potency is read from the fitted curve at half-maximal effect); settings: CHO-K1 GR-EFC translocation, beta-gal luminescence, 2 h
Method in brief: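 CHO-K1 cells expressing nuclear EA and GR-ED fragments of b-gal; compounds titrated up to 46 uM final, 2 h at 37 C. GR nuclear translocation read as complemented b-gal luminescence after 1 h RT detection.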

[8] = molecular target: Mitogen-activated protein kinase 10 (Mus musculus) (UniProt Q61831); test: JNK3 AlphaScreen Assay (AID 530; active = well fitted curve in either direction with a large enough effect, not every such curve was filed as active;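 also: kinase came from lysate of stimulated human HepG2 cells; signal reports phosphorylation of biotinylated GST-cJun 1-79 at Ser73 with 10 µM ATP; % is scaled to controls: 0 for no effect and ±100 for the full control effect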); settings: JNK3 lysate, c-Jun phosphorylation; series mostly up to 57.1 µM
Method in brief: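 Activity was read by AlphaScreen after JNK3-containing HepG2 lysate (cytokine pre-activated) phosphorylated biotinylated GST-cJun with 10 uM ATP at room temperature. Phospho-Ser73 cJun antibody with Protein-A acceptor beads provided detection.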

[9] = molecular target: 3',5'-cyclic-AMP phosphodiesterase 4B (Homo sapiens) (UniProt Q07343); test: qHTS Assay for Inhibitors of PDE-IV (AID 607; active = well fitted activation curve with a large enough effect in the main read-out, with a control signal flat, not every such curve was filed as active; also: % of control where 0% means no effect); settings: HEK293 ACTOne CNG channel cells, membrane potential fluorescence; series mostly up to 22.9 µM
3',5'-cyclic-AMP phosphodiesterase 4B (Homo sapiens), sequence (Q07343 whole entry, looked up): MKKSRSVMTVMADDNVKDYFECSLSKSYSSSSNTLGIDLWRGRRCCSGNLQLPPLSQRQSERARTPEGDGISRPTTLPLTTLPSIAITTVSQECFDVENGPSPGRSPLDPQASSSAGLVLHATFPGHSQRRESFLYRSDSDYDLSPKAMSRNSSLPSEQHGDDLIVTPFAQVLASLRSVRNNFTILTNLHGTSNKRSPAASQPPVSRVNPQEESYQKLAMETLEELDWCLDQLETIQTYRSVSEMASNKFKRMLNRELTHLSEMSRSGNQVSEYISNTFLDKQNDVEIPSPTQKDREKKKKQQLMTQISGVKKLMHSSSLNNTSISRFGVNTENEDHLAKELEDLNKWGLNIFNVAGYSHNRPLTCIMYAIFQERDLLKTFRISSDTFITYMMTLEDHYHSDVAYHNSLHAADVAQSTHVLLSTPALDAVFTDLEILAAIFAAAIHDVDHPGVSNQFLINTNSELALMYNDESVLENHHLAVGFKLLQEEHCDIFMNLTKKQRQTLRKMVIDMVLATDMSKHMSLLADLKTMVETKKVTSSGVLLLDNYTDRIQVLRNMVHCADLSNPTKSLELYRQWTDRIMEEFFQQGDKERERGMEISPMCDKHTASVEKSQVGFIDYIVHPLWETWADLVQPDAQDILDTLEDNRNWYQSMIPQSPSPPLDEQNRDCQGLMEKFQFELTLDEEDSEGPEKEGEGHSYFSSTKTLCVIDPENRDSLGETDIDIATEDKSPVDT
Method in brief: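 ACTOne HEK293 cells carry a modified cAMP-gated CNG channel and express endogenous PDE4; plated 1000 cells/well, compounds up to 22.9 uM final. Membrane-potential dye fluorescence (ex 535/em 590) was read; parental cells received 10 uM forskolin + 100 uM RO 20-1724.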

[10] = molecular target: Cytochrome P450 2C9 (Homo sapiens) (UniProt P11712); test: qHTS Assay for Inhibitors and Substrates of Cytochrome P450 2C9 (AID 883); settings: recombinant CYP2C9, luciferin-H luminescence, 60 min; series mostly up to 57.1 µM; also: nearly all actives have a fitted effect of over 60% in size; also: potency is read from the fitted curve at half-maximal effect
Cytochrome P450 2C9 (Homo sapiens), sequence (P11712 whole entry, looked up): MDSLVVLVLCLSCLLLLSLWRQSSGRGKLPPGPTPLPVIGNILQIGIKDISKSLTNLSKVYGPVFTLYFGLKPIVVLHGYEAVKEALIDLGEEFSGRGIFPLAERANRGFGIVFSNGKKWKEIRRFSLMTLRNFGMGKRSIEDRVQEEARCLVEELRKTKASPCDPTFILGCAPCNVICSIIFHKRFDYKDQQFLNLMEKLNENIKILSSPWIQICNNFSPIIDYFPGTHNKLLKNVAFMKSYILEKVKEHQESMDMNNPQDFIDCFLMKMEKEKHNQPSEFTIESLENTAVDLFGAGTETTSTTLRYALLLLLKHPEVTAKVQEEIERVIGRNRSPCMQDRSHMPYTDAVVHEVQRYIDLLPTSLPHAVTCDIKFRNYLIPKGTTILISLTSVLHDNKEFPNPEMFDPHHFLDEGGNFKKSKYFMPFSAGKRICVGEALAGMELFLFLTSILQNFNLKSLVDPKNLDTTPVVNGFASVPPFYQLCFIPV
Method in brief: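 Human CYP2C9 (10nM) with Luciferin-H at 100uM (its KM) in 25mM KPO4; compound preincubated 10 min at 37C, then NADPH regeneration for 60 min at 37C. Luciferin read by luminescence after detection reagent; normalized to 57uM sulphaphenazole as full inhibition.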

[11] = qHTS Assay for Lipid Storage Modulators (AID 1519; calls by dose curve); settings: Drosophila S3 cells, BODIPY lipid droplet/cell ratio, laser cytometry, cells loaded with oleic acid; for activity change, negative = inhibition: at 57.5 µM (top of the series)
Method in brief: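 Cells seeded at 5,000 per well were treated with compounds over a concentration series and loaded with oleic acid (400 uM, as added). Lipid droplet fluorescence (488 nm excitation, 500-530 nm channel) was read by laser-scanning cytometry and normalized to 20 uM Triacsin C.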

[12] = molecular target: Dual specificity protein kinase CLK4 (Homo sapiens) (UniProt Q9HAZ1); test: qHTS Assay for Inhibitors of CDC-like Kinase 4 (ADP-FP Assay) (AID 1795); settings: Transcreener ADP fluorescence polarization; series mostly up to 50 µM;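 also: recombinant human CLK4 phosphorylating RS repeat peptide at 1 µM ATP; % is scaled to controls: 0 for no effect and ±100 for the full control effect; nearly all actives have a fitted effect of over 60% in size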
Dual specificity protein kinase CLK4 (Homo sapiens), sequence (Q9HAZ1 whole entry, looked up): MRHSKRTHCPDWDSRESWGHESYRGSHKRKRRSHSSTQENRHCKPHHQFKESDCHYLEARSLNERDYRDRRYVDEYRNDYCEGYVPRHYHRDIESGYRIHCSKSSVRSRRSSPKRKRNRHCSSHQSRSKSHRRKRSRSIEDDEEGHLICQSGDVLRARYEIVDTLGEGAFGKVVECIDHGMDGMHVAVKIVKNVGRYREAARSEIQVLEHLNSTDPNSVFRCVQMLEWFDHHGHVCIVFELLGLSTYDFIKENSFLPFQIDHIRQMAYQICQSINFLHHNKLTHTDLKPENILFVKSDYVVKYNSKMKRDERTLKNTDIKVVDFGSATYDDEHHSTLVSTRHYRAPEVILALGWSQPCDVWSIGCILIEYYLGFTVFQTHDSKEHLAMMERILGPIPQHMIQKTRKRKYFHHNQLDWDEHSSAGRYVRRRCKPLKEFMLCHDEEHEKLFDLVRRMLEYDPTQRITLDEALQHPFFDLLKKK
Method in brief: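 Recombinant Clk4 (6.25 nM) phosphorylated 100 uM RS repeat peptide with 1 uM ATP in 25 mM Tris pH 7.5, 10 mM MgCl2, 0.5 mM EGTA, 2.5 mM DTT, 0.01% Triton X-100 for 1 h. ADP was detected by Transcreener ADP2 competitive fluorescence polarization after 30 min at room temperature.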

[13] = molecular target: Ubiquitin carboxyl-terminal hydrolase 1 (Homo sapiens) (UniProt O94782); test: Inhibitors of USP1/UAF1: Pilot qHTS (AID 504865); settings: purified USP1/UAF1, Ub-rhodamine cleavage fluorescence; series mostly up to 54.9 µM; also: nearly all actives have a fitted effect of over 35% in size; also: potency is read from the fitted curve at half-maximal effect
Ubiquitin carboxyl-terminal hydrolase 1 (Homo sapiens), sequence (O94782 whole entry, looked up): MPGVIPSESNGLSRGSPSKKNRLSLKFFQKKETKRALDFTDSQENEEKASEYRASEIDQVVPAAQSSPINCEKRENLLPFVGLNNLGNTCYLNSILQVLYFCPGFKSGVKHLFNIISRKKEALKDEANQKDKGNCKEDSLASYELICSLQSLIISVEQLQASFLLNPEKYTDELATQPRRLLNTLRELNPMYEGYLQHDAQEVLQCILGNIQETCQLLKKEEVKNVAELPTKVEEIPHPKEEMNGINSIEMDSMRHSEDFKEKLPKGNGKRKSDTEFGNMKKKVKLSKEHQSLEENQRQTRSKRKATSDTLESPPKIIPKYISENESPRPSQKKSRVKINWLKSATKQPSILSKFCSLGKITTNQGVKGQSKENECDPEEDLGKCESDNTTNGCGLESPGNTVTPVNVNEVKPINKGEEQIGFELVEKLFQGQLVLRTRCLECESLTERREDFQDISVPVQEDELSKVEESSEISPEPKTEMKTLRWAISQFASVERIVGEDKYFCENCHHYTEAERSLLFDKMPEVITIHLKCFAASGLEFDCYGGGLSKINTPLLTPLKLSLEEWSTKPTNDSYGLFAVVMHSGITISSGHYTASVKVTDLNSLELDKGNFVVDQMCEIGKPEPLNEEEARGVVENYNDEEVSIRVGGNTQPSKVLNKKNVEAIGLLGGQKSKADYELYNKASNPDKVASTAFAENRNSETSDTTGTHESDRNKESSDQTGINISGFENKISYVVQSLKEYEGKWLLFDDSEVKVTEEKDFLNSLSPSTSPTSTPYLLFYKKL
Method in brief: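 USP1/UAF1 complex at 1 nM preincubated 15 min at room temperature with compound, then Ub-Rho substrate added at 150 nM final. Fluorescence (480/540 nm) read kinetically in 50 mM HEPES pH 7.8, 0.5 mM EDTA, 1 mM TCEP, 0.1 mg/ml BSA, 0.01% Tween-20.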

[14] = Primary qHTS for small molecule stabilizers of the endoplasmic reticulum resident proteome: Secreted ER Calcium Modulated Protein (SERCaMP) assay (AID 1508630); settings: SH-SY5Y GLuc-SERCaMP (Gaussia luciferase released on ER calcium loss) secretion, thapsigargin, luminescence; series mostly up to 38.4 µM; also: % is scaled to controls: 0 for no effect and ±100 for the full control effect
Method in brief: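 The SH-SY5Y reporter protocol was run at 3 concentrations up to 38.3 uM (primary) or 11 concentrations (follow-up): 16 h compound, 100 nM thapsigargin for 4 h, then extracellular luciferase luminescence.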

[15] = molecular target: Cytochrome P450 3A4 (Homo sapiens) (UniProt P08684); test: qHTS Assay for Inhibitors and Substrates of Cytochrome P450 3A4 (AID 884); settings: recombinant CYP3A4, Luciferin-PPXE luminescence; series mostly up to 57.1 µM; also: potency is read from the fitted curve at half-maximal effect; nearly all actives have a fitted effect of over 50% in size
Cytochrome P450 3A4 (Homo sapiens), sequence (P08684 whole entry, looked up): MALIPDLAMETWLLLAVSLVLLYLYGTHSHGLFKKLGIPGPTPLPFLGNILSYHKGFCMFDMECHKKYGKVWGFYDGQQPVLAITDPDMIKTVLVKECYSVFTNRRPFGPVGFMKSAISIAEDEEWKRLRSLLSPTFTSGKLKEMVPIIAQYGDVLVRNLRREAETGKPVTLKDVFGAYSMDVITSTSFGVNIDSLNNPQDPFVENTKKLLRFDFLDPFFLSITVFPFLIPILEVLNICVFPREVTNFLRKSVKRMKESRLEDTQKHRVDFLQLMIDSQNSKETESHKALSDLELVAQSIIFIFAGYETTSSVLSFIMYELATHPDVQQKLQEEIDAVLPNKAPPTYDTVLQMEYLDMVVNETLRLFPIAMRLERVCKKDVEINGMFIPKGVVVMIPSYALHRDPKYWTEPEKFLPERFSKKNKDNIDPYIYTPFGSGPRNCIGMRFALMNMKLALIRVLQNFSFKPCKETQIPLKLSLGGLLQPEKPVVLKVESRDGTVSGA
Method in brief: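 Luminescent readout of luciferin produced by CYP3A4 (20 nM) dealkylation of Luciferin-PPXE, 25 uM (its KM). NADPH-driven reaction ran 60 min at RT after 10 min compound preincubation; data scaled to 57 uM ketoconazole as 100% inhibition.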

[16] = molecular target: Cytochrome P450 3A4 (Homo sapiens) (UniProt P08684); test: qHTS Assay for Activators of Cytochrome P450 3A4 (AID 885); settings: recombinant CYP3A4, Luciferin-PPXE luminescence, 60 min; series mostly up to 57.1 µM; also: nearly all actives have a fitted effect of over 65% in size
Method in brief: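 CYP3A4 activity: Luciferin-PPXE O-dealkylation, 25uM substrate, 200mM KPO4, RT throughout. Read-out is luciferase luminescence; higher values reflect activation.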

[17] = molecular target: Dual specificity protein kinase CLK4 (Homo sapiens) (UniProt Q9HAZ1); test: qHTS Assay for Inhibitors of CDC-like Kinase 4 (ADP-Glo Assay) (AID 1771); settings: recombinant CLK4, ADP-Glo luminescence; series mostly up to 80 µM; also: % is scaled to controls: 0 for no effect and ±100 for the full control effect; nearly all actives have a fitted effect of over 70% in size
Method in brief: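 ADP production was read by ADP-Glo luminescence after residual ATP depletion, following 1 h room-temperature reaction of 25 nM Clk4, 1 uM ATP and 100 uM RS peptide with MgCl2, EGTA, DTT and Triton X-100.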

[18] = measured here: cell count channel max response
[19] = measured here: lipid channel max response

CN(C)C(=O)c1ccc(-c2nc(NC3CCNCC3)c3ccccc3n2)cc1
14.8%: max response [11, 18]
18.3%: max response [11, 19]
inactive: Potency [1] > 11.4 µM | activity change, negative = inhibition [2] 7.64% | activity change, negative = inhibition [4] 12.4% | activity, negative = inhibition [5] 11.2% | Potency [6] > 46 µM | Potency [7] > 46 µM | outcome [8] | Potency [9] | activity change, negative = inhibition [10] 46.2% [at 2.29 µM] | activity change, negative = inhibition [11] 4.99% | Potency [12] | Potency [13] | Potency [14]
active: Potency [3] 20 µM

COc1ccccc1CNc1ncncc1-c1cccnc1
inactive: Potency [1] > 11.4 µM | activity change, negative = inhibition [2] 3.62% | activity change, negative = inhibition [4] 2.12% | activity, negative = inhibition [5] 5.57% | Potency [6] > 46 µM | Potency [7] > 46 µM | outcome [8] | Potency [9] | Potency [16] | activity change, negative = inhibition [11] 3.76% | Potency [12] | Potency [14]
active: Potency [3] 0.794 µM | Potency [15] 0.794 µM
11.7%: max response [11, 18]
13.8%: max response [11, 19]

Clc1ccccc1-c1nccc(NCc2cccs2)n1
active: Potency [13] 28.2 µM
inactive: activity change, negative = inhibition [2] 15.2% | activity change, negative = inhibition [4] 0.38% | activity, negative = inhibition [5] 1.89% | Potency [6] > 46 µM | Potency [7] > 46 µM | outcome [8] | activity change, negative = inhibition [11] 7.3% | Potency [17] | Potency [12] | Potency [14]
18.5%: max response [11, 19]
8.1%: max response [11, 18]

COCCn1c(=O)c(-c2cccc(C#N)c2)nc2cnc(Oc3ccccc3)nc21
-1.86%: max response [11, 18]
inactive: Potency [1] > 11.4 µM | activity change, negative = inhibition [2] -13% | activity change, negative = inhibition [4] 2.72% | activity, negative = inhibition [5] -11.3% | Potency [6] > 9.22 µM | Potency [7] > 46 µM | outcome [8] | Potency [9] | Potency [16] | activity change, negative = inhibition [11] -5.58% | Potency [12] | Potency [13] | Potency [14]
-8.56%: max response [11, 19]
active: Potency [3] 15.8 µM | Potency [10] 7.94 µM

COc1cccc(Nc2ncc3nc(-c4cn(C)c5ccccc45)c(=O)n(CCC#N)c3n2)c1
active: Potency [3] 20 µM
inactive: Potency [1] > 11.4 µM | activity change, negative = inhibition [2] -25.6% | activity change, negative = inhibition [4] -5.99% | activity, negative = inhibition [5] -9.25% | Potency [6] > 9.22 µM | Potency [7] > 46 µM | outcome [8] | Potency [9] | Potency [16] | activity change, negative = inhibition [11] 2.44% | Potency [12] | Potency [13] | Potency [14]
27.4%: max response [11, 19]
27%: max response [11, 18]

Source: PubChem BioAssay (NCATS)
